High-throughput results: PubChem, several laboratories
Rows were chosen to be rich in hits. Some 3.4% of all compounds tested hit in one or more screens of this group.
MEKK3 PB1 HTS = modulators of MEKK3-MEK5 PB1 binding, primary screen, biochemical, wildtype MEKK3, multiplex bead flow cytometry, Alexa488-MEK5; hit rate 1.4% among 290,000; Mitogen-activated protein kinase kinase kinase 3 (Homo sapiens), Q99759; AID 1529, 2009; binding response (% of control), % at 10 µM; bead-based flow cytometry, Alexa488-MEK5 binding to MEKK3; actives lie on both sides; 0 = blocked by unlabeled MEK5, 100 = vehicle;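 active means binding response more than 3 SD above or below the average of its plate-row segment, actives on both sides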;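 further: Alexa488 bead fluorescence after subtracting the streptavidin-only scavenger bead signal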
TMEM16A inh = TMEM16A chloride channel inhibitors, primary screen, cell-based, HTS; hit rate 1.2% among 310,000; AID 588511, 2011; normalized B-score (activity score, 25-100; higher = stronger inhibition) at 10 µM; HEK293 TMEM16A/YFP iodide influx fluorescence, ionomycin;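 active means ratio plate-corrected score three or more library SD toward inhibition, starting fluorescence score within five deviations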;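 further: score derived from kinetic fluorescence span divided by baseline fluorescence per well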
NTR1 ag = agonists of human NTR1, primary screen, imaging, U2OS cells, beta-arrestin-GFP, high content; NTR1-U2OS beta-arrestin-GFP spot imaging, agonist mode; AID 493036, 2011; activation, % at 20 µM; hit rate 0.17% among 330,000; Neurotensin receptor type 1 (Homo sapiens), P30989;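 active means activation at or above 40% of the spot to cytoplasm intensity ratio, with at least 20 cells analyzed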;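 further: 0% = DMSO without peptide and 100% = 100 nM NTR1 peptide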
Target sequence (P30989 whole entry, looked up): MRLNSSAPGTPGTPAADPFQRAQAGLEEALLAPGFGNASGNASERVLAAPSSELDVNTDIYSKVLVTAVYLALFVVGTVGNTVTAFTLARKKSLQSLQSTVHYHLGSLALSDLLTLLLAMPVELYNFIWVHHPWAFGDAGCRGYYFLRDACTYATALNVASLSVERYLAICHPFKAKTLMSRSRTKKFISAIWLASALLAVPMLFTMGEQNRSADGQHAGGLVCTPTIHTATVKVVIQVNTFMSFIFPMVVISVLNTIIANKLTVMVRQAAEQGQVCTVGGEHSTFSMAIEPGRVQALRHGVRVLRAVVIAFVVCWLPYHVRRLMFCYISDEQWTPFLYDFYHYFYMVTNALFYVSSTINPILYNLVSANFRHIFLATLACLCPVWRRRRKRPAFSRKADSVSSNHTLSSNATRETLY
MEKK2 WT-MEK5 = modulators of MEK5 binding to wildtype MEKK2, primary screen, biochemical, multiplex bead flow cytometry, Alexa488-MEK5; Mitogen-activated protein kinase kinase kinase 2 (Homo sapiens), Q9Y2U5; Alexa488-MEK5 binding to MEKK2 WT; actives lie on both sides; binding response (% of control), % at 10 µM; hit rate 1.1% among 290,000; in the data active means binding response below about 67% or above about 130%
TMEM16A act = TMEM16A chloride channel activators or potentiators, primary screen, cell-based, HTS; B-score at 10 µM; hit rate 0.3% among 340,000; Anoctamin-1 (Mus musculus), Q8BHY3; HEK293 TMEM16A/YFP-H148Q/I152L, iodide quench fluorescence; active compounds read low; AID 623877, 2012;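 active means fluorescence-ratio B-score plate-corrected deviation score at least 3 library SD below zero, with starting fluorescence score within 5 deviations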;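 further: channel opened by trigger with iodide after compound preincubation; score built on the fluorescence ratio of max minus min over baseline; more negative score means more quench and so TMEM16A activation or potentiation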
MEKK2mut PB1 HTS = MEK5 binding signal on mutant MEKK2 PB1, primary screen, biochemical, multiplex bead flow cytometry, Alexa488-MEK5; Alexa488-MEK5 binding to MEKK2 mutant; percent response, % at 10 µM; hit rate 0.35% among 290,000; AID 1530, 2009; in the data active means percent response above about 24%, passing the limit was not always enough
MEKK2wt confirm = modulators of MEK5 binding to wildtype MEKK2, confirmation, biochemical, single concentration, multiplex bead flow cytometry. shares compounds with MEKK3 PB1 HTS. Alexa488-MEK5 binding to MEKK2 WT; actives lie on both sides. binding response (% of control), % at 10 µM. hit rate 2.4% among 5,900. AID 1892, 2009; in the data active means binding response below about 16% or above about 210%; inactive means in between
MEKK2mut-MEK5 = mutant MEKK2 PB1-MEK5 binding signal retest – biochemical, single concentration, multiplex bead flow cytometry, confirmation; shares compounds with MEKK3 PB1 HTS; percent response, % at 10 µM; AID 1893, 2009; hit rate 2% among 5,900; Alexa488-MEK5 binding to MEKK2 mutant; in the data active means percent response mostly above about 71%, no sharp cut-off; inactive means mostly below about 38%;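 further: higher means compound restores mutant binding toward wildtype level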
MEKK3 confirm = MEKK3 wild-type PB1 binding to MEK5, inhibitors, confirmation, biochemical, bead multiplex flow cytometry, single concentration, wildtype; Alexa488-MEK5 binding to MEKK3; active compounds read low; binding response (% of control), % at 10 µM; shares compounds with MEKK3 PB1 HTS; hit rate 1.8% among 5,900;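 active means binding response below 72% of control, or above a set upper limit, though filed actives all read lower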;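 further: 100% = DMSO only wells and 0% = binding blocked by excess unlabeled MEK5; lower values mean stronger disruption of MEK5 binding to MEKK3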
Starred values were filed as active, the others as inactive; [ ] = remark or other dose.

What do the screens show for `S=C(NCc1ccco1)N1CCN(c2nc(-c3ccccc3)cs2)CC1`?
MEKK3 PB1 HTS: 94.0; TMEM16A inh: inactive; NTR1 ag: 6.4; MEKK2 WT-MEK5: 84.0; TMEM16A act: inactive; MEKK2mut PB1 HTS: -9.0

Results for CC(=O)Nc1ccc(S(=O)(=O)NCc2ccc3c(c2)cc(C)n3C)cc1 ?
MEKK3 PB1 HTS: 70.0*[inhibitor]; TMEM16A inh: inactive; NTR1 ag: -0.9; MEKK2 WT-MEK5: 50.0*[inhibitor]; TMEM16A act: inactive; MEKK2mut PB1 HTS: -14.0; MEKK2wt confirm: 90.0; MEKK2mut-MEK5: -9.0; MEKK3 confirm: 97.0

How did O=C(N/C(=C\c1ccc2c(c1)OCO2)C(=O)N1CCOCC1)c1ccccc1Br do in these assays?
MEKK3 PB1 HTS: 97.0; TMEM16A inh: inactive; NTR1 ag: -0.1; MEKK2 WT-MEK5: 98.0; TMEM16A act: inactive; MEKK2mut PB1 HTS: 1.0

What do the screens show for `COc1ccc(-c2nnc(SC)nc2-c2ccc(OC)c([N+](=O)[O-])c2)cc1[N+](=O)[O-]`?
TMEM16A inh: inactive; NTR1 ag: 2.4; TMEM16A act: inactive

How did C=CCNC(=S)NCC do in these assays?
MEKK3 PB1 HTS: 102.0; TMEM16A inh: inactive; NTR1 ag: -0.3; MEKK2 WT-MEK5: 105.0; TMEM16A act: inactive; MEKK2mut PB1 HTS: 1.0

Results for Nc1ccc(-c2ccc(N)c(C(=O)O)c2)cc1C(=O)O ?
MEKK3 PB1 HTS: 44.0*[inhibitor]; TMEM16A inh: inactive; NTR1 ag: -1.9; MEKK2 WT-MEK5: 46.0*[inhibitor]; TMEM16A act: inactive; MEKK2mut PB1 HTS: -12.0; MEKK2wt confirm: 102.0; MEKK2mut-MEK5: -3.0; MEKK3 confirm: 102.0

Results for Cc1cc(-c2nnnn2-c2ccc(F)cc2)no1 ?
MEKK3 PB1 HTS: 99.0; TMEM16A inh: inactive; NTR1 ag: -0.4; MEKK2 WT-MEK5: 96.0; TMEM16A act: inactive; MEKK2mut PB1 HTS: -12.0

How did CCCn1c(SCC(=O)N2c3ccccc3Sc3ccccc32)nc2ccccc21 do in these assays?
MEKK3 PB1 HTS: 150.0*; TMEM16A inh: inactive; NTR1 ag: 1.2; MEKK2 WT-MEK5: 107.0; TMEM16A act: inactive; MEKK2mut PB1 HTS: 0.0; MEKK2wt confirm: 97.0; MEKK2mut-MEK5: -5.0; MEKK3 confirm: 104.0

What do the screens show for `CN(C)CCCN(C(=O)c1cc(-c2cccs2)nc2ccccc12)c1nc2c(F)cccc2s1`?
MEKK3 PB1 HTS: 103.0; TMEM16A inh: inactive; NTR1 ag: 5.9; MEKK2 WT-MEK5: 172.0*; TMEM16A act: inactive; MEKK2mut PB1 HTS: 27.0*; MEKK2wt confirm: 173.0; MEKK2mut-MEK5: 45.0; MEKK3 confirm: 99.0

What do the screens show for `CN(C)CCCN(C(=O)c1ccco1)c1nc2c(F)cccc2s1`?
MEKK3 PB1 HTS: 62.0*[inhibitor]; TMEM16A inh: inactive; NTR1 ag: -1.0; MEKK2 WT-MEK5: 101.0; TMEM16A act: inactive; MEKK2mut PB1 HTS: 68.0*; MEKK2wt confirm: 107.0; MEKK2mut-MEK5: 7.0; MEKK3 confirm: 102.0
